Results from ChEMBL document CHEMBL3988442, “University of Dundee, Small-Polar-MMV Screening Library” (2021).
For some of these results: Potency and affinity values are given separately.

How the values were obtained:
Set-up in all cases: scale not given: direction of the effect not stated beside the values
[1] = target: Protein translocase subunit SecA (Escherichia coli (strain K12)) (UniProt P10408); test: Assay to Identify E. coli SecA ATPase Inhibitors; type: functional; details: 30 µM
[2] = target: T1, Ubiquitin-activating enzyme e1, putative (Leishmania donovani (strain BPK282A1)) (UniProt E9BSI1); test: Leishmania donovani Ubiquitin Activating Enzyme (LdE1); type: functional; details: 30 µM
T1 sequence (whole entry): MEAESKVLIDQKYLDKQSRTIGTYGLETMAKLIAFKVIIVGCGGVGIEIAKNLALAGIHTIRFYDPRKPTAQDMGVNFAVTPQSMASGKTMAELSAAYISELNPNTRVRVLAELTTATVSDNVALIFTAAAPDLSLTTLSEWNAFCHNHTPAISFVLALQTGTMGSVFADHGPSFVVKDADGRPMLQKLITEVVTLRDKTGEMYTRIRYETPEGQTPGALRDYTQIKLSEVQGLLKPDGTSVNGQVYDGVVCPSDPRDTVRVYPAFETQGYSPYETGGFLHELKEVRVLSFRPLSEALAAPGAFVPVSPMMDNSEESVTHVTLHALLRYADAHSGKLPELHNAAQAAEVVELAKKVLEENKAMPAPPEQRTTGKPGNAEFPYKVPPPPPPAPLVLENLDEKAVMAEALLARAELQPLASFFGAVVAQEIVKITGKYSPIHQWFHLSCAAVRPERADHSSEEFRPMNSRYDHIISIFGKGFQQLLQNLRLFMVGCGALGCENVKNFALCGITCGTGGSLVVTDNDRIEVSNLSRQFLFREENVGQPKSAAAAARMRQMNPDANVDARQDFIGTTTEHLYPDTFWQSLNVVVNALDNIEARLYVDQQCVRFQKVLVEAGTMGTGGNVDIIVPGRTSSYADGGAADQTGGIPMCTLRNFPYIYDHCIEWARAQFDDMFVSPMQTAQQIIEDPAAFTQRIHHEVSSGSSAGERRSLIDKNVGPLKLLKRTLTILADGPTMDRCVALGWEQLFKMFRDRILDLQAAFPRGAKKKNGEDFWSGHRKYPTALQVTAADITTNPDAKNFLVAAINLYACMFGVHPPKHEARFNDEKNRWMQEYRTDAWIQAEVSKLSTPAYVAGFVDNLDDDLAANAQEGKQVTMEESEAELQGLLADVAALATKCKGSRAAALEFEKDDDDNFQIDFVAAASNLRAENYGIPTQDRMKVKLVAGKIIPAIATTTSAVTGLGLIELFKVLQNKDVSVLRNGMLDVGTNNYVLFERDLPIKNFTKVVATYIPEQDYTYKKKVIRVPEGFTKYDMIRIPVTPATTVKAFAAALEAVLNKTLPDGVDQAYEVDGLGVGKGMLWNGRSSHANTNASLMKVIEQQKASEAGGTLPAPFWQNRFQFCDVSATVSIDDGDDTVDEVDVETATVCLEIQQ

[3] = target: AMP-activated protein kinase, AMPK (Homo sapiens) (UniProt P54646+O43741+P54619+Q9UGJ0+Q9Y478+Q13131+Q9UGI9); test: AMP-dependent Kinase enzyme assay. An in vitro enzyme assay that detects ADP turnover that is directly proportional to AMPK activity. This uses naive AMPK that is activated during the assay with MK-8722; type: functional; details: 30 µM
[4] = target: Sialic acid-binding Ig-like lectin 9 (Homo sapiens) (UniProt Q9Y336); test: Hs-Siglec9 ALPHAscreen SOP 20170721; details: 10 µM
Sialic acid-binding Ig-like lectin 9 (Homo sapiens), sequence (Q9Y336 whole entry): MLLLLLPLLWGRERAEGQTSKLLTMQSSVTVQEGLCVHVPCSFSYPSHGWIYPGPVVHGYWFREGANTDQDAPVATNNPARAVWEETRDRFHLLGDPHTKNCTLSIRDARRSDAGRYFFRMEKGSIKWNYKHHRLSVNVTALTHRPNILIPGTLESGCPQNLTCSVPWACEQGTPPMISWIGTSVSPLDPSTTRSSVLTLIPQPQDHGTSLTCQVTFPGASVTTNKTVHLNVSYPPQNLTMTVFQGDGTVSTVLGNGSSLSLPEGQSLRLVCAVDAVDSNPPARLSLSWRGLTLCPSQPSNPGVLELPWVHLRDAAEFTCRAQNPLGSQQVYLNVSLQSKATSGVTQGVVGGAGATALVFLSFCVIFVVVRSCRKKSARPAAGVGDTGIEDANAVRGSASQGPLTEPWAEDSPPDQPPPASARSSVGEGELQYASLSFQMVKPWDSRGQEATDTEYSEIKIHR

Trypanosoma cruzi = test: Trypanosoma cruzi phosphomannomutase and mannose-1-phosphate guanylyltransferase assay; type: functional; details: 10 µM
[5] = target: T2, Arginase-2, mitochondrial (Homo sapiens) (UniProt P78540); test: in vitro enzyme assay to detect the production of urea directly proportional to the activity of Arginase II; type: functional; details: 33.3 µM; further: in the data most compounds retested in dose-response had high values
T2 sequence (whole entry): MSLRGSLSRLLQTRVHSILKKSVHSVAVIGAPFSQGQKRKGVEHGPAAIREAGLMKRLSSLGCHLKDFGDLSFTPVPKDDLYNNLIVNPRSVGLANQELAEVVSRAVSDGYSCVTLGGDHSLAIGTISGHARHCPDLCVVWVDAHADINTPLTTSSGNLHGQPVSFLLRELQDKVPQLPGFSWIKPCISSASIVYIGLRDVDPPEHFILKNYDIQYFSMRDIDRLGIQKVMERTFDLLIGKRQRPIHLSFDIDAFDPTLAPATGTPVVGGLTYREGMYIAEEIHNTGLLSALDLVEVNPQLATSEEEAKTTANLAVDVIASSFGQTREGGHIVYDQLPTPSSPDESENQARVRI

[6] = target: T3, Proteasome subunit beta (Trypanosoma cruzi) (UniProt O96673); test: Trypanosoma cruzi proteasome chymotrypsin-like activity (TcProtChymo) assay.; further: in the data most compounds retested in dose-response had high values; type: functional; details: 9.37 µM
T3 sequence (whole entry): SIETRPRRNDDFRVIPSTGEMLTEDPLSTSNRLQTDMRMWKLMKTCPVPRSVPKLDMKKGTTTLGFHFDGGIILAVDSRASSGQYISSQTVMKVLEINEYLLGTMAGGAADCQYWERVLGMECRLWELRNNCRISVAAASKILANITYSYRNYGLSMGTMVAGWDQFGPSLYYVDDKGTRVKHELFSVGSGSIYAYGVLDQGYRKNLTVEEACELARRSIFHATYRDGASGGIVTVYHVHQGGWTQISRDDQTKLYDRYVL

Homo sapiens = species on record: Homo sapiens; test: To identify inhibition of the IFN signalling (Jak-Stat) pathway via expression of an eGFP reporter gene under the control of an IFN-stimulated response element (ISRE) containing MxA promoter.; type: functional; details: 30 µM
[7] = target: T4, Tyrosyl-tRNA synthetase, putative (Trypanosoma cruzi (strain CL Brener)) (UniProt Q4DSP6); test: Trypanosoma cruzi tyrosyl tRNA synthetase (TcYRS) _High Tyrosine SOP; type: functional; details: 30 µM; further: in the data most compounds retested in dose-response had high values
T4 sequence (whole entry): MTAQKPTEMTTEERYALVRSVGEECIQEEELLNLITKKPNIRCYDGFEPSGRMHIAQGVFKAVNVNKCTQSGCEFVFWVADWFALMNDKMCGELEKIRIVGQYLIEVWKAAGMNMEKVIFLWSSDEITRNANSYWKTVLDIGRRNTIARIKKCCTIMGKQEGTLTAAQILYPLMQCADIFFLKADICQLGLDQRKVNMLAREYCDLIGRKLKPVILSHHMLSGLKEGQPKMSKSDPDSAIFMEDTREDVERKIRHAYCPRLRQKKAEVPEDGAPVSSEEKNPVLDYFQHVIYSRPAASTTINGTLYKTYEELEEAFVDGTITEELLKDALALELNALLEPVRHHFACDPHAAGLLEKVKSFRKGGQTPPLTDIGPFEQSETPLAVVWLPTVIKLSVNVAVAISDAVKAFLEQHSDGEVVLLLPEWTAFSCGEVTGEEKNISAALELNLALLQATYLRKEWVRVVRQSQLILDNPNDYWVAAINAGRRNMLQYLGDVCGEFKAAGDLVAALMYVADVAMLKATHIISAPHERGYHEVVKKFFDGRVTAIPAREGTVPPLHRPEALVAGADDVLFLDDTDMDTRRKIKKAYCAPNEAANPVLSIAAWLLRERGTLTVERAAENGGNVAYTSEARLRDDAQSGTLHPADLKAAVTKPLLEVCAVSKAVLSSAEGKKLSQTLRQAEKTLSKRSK

[8] = target: T4, Tyrosyl-tRNA synthetase, putative (Trypanosoma cruzi (strain CL Brener)); test: Trypanosoma cruzi tyrosyl tRNA synthetase (TcYRS) SOP; type: functional; details: 30 µM
[9] = target: Chromo domain-containing protein 1 (Saccharomyces cerevisiae (strain ATCC 204508 / S288c) (Baker's yeast)) (UniProt P32657); test: ScCHD-1 Enzyme Inhibition Assay; type: functional; details: 30 µM; further: in the data most compounds retested in dose-response had high values
Chromo domain-containing protein 1 (Saccharomyces cerevisiae (strain ATCC 204508 / S288c) (Baker's yeast)), sequence (P32657 whole entry, the tested form may be a part): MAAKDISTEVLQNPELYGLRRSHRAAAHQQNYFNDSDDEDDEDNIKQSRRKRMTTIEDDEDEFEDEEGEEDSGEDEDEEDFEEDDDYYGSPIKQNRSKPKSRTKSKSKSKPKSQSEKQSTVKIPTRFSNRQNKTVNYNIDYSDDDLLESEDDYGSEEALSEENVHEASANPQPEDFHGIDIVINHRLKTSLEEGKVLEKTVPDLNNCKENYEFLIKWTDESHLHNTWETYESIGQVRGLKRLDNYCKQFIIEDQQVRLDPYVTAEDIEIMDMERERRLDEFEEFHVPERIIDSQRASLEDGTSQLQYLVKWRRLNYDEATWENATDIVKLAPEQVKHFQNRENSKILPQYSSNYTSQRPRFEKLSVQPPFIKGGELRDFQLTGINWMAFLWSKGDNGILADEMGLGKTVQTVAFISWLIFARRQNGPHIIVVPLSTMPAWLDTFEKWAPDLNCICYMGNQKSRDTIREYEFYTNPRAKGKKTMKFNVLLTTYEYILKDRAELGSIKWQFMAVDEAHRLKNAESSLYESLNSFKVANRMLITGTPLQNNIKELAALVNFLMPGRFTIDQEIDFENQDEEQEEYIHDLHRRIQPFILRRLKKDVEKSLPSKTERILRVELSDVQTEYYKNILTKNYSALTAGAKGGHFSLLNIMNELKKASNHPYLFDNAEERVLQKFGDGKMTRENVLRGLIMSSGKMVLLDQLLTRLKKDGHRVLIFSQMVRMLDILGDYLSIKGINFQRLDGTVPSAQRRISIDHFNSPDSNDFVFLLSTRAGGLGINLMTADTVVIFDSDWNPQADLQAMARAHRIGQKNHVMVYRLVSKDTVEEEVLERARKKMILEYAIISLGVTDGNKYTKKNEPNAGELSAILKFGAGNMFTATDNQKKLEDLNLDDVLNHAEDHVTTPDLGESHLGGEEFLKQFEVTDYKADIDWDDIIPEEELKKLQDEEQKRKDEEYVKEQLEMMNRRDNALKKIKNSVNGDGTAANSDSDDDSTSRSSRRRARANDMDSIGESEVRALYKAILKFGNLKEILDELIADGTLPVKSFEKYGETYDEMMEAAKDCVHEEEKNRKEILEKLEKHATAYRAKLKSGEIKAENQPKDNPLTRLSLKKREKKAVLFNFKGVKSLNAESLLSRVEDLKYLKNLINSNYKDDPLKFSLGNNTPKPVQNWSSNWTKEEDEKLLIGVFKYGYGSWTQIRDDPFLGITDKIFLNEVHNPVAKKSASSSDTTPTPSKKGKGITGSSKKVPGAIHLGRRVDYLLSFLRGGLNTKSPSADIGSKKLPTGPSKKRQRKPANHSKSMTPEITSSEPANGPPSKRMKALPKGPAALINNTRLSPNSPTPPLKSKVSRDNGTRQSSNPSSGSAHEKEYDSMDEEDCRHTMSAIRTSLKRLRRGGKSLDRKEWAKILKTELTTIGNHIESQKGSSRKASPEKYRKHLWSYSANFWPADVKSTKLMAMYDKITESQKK

Protein translocase subunit SecA (Escherichia coli (strain K12)), sequence (P10408 whole entry): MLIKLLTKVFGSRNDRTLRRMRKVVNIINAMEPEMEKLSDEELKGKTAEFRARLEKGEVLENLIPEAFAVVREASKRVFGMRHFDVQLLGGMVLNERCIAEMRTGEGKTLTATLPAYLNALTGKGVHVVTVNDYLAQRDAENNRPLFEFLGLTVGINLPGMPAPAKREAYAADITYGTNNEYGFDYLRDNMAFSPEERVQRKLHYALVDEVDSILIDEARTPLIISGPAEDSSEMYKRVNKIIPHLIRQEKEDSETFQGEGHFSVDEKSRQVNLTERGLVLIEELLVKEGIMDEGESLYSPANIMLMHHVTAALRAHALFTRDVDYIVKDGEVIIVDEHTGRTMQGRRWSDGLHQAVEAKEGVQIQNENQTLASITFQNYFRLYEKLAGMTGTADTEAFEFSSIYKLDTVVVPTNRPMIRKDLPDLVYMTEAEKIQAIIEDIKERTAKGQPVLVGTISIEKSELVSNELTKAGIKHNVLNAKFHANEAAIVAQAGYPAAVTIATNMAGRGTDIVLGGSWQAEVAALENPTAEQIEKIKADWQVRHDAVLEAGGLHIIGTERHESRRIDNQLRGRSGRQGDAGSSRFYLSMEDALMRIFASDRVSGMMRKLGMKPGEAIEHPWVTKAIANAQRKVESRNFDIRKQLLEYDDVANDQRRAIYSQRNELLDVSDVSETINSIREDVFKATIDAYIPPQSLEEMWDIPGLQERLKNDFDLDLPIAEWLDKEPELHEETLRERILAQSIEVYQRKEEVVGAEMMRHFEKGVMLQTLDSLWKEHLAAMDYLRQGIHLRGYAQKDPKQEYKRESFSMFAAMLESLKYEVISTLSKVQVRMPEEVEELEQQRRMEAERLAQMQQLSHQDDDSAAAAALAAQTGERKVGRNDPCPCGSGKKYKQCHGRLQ

SMILES	Percent Effect [1] [%]	Percent Effect [2] [%]	Percent Effect [3] [%]	Percent Effect [4] [%]	Percent Effect (Trypanosoma cruzi) [%]	Percent Effect [5] [%]	Percent Effect [6] [%]	Percent Effect (Homo sapiens) [%]	Percent Effect [7] [%]	Percent Effect [8] [%]	Percent Effect [9] [%]
O=C(CCc1ccccc1)N1CCn2cc(CN3CCCC3)nc2C1	0.2	5.2	-2.41	2.78	-1.08	-3.23	11.8	7.71	12.7	16.7	-2.74
Cc1ccc(CN2CCn3cc(CN(C)Cc4ccco4)nc3C2)o1	-4.77	15.6	-9.82	2.5	7.2	-9.68	16.2	7.34	4.23	11.5	-10.4
O=C(CN1CCOC(Cn2cccn2)C1)Nc1nncs1 (stereo unspecified)	-7.55	10.4	-7.65	-17.4	10.3	-4	11.2	13.3	9.52	18.8	-22.6
COCc1cncc2c1CCN(C(=O)c1ccc(C)o1)C2	-3.33	10.7	1.34	-0.678	-4.63	-60	6.33	-0.987	4.17	5	-6.41
Cn1cc(CN2CC[C@@H]3[C@@H](CCC(=O)N3CCC3=CCCCC3)C2)cn1	-5.13	8.22	4.85	0.26	0.992	-2.79	10.7	-22.4	0	1.24	1.06
CCN(Cc1nc2c(cnn2C)c(=O)[nH]1)Cc1cccs1	-4.13	15.6	-1.29	-13.1	4.6	-10.3	15.3	-0.846	7.62	25.9	-21.1
COc1cccc2c1OCC(NC(=O)NC1CCN(C3CC3)CC1)C2 (stereo unspecified)	-3.95	0	4.77	0.911	4.77	0	10.6	3.27	6.38	7.79	-0.292
Cn1cc(CN2CC[C@H](O)[C@@H]2Cc2ccncc2)cn1	-8.41	5.41	-33.1	-9.45	-0.293	-0.955	1.66	26.4	-1.08	-2.56	3.16
CN(C)C(=O)c1nc2c(s1)CCN(C(=O)c1ccc(Cl)cc1)CC2	-2.69	18.7	-9.31	-1.54	2.7	-29.6	10.4	-8.27	9.38	30	-12.2
COC1COC2(CCN(Cc3ccccc3Cl)CC2)C1 (stereo unspecified)	-5.82	1.33	7.01	5.98	-0.982	2.29	11.5	20.8	-2.12	5.13	0.93
O=C(c1cccs1)N1C[C@H]2CC[C@@]3(N=C(c4ccccc4)NC3=O)[C@H]2C1	-1.64	7.79	0.0999	7.14	-2.06	-4.14	13.3	9.87	1.07	13.6	-0.884
